Laboratory results taken from PubChem BioAssay (NCI).
This is part of a sample that, as a whole, favours compounds with a hit. Of some 83,000 tested, about 20% had one in any assay.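 Negative percent growth values reflect cell death: -40 means 40% of the cells present at the start died, and -100 means all died.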 The source made the active and inactive calls. The calls were made as follows: active = growth percent below 10; inactive = the rest.

The compounds below were run on SK-MEL-2 melanoma (assay: NCI-60 one-dose screen, 48 h (100 = growth as untreated, 0 = no growth, -100 = all killed)). Settings: 10 µM unless noted.
In the case of `COC(=O)[C@]12CC[C@@H](C)[C@H](C)[C@@H]1C1=CC[C@@H]3[C@@]4(C)C[C@@H](OC(C)=O)[C@H](O)[C@@](C)(COC(C)=O)[C@@H]4[C@H](O)C[C@@]3(C)[C@]1(C)CC2`, the growth is reported as -73.6% (active).
For `N#Cc1c(-c2ccco2)nc2c(c(-c3ccccc3)nn2-c2ccccc2)c1-c1ccc(O)cc1`, the growth was 70.4% (inactive).
In the case of `CC(=O)c1c(C)[nH]c(-c2nc3ccc(N4CCN(C)CC4)cc3[nH]2)c1-c1ccc2c(c1)OCCO2`, the growth is reported as 76.4% (inactive).
`COc1ccc(C(=O)c2ccc(C)cc2)c(OC)c1OC` was tested, and the growth was 60.3% (inactive).
In the case of `C[C@H]1OC(=O)/C=C/[C@@H](O)[C@@H](O)CCCCCCCC[C@@H]1O`, the growth is reported as 102% (inactive).
`COc1ccccc1-n1cnc(N)c1C(=O)c1cc(OC)c(OC)c(OC)c1` was tested, and the growth was 57.1% (inactive).
`COc1ccc(/C=C(\C#N)c2cc3ccccc3n2S(C)(=O)=O)cc1` was tested, and the growth was 101% (inactive).
`Cc1cccc2c1NC(=O)[C@@]21[C@H](C(=O)c2ccccc2)[C@]2(C(=O)Nc3ccccc32)[C@H]2CCCN21` was tested, and the growth was 18.1% [100 µM] (inactive).
In the case of `N=c1ccc2nc3c(cc(N)c4ccccc43)oc-2c1`, the growth is reported as -36.1% (active).
`COc1cccc(-c2nn(-c3ccccc3)cc2-c2ccnc(NCCCNS(=O)(=O)c3ccc(Br)cc3)c2)c1` was tested, and the growth was 50.9% (inactive).
`Cc1ccc(-c2nn(Cc3cn(-c4cc(C)nc5ccccc45)nn3)c3ncnc(N)c23)cc1` was tested, and the growth was 76.2% (inactive).
`COc1ccc2c(c1)c1nc3cc(C)c(C)cc3nc1n2CCN(C)C` was tested, and the growth was 26.4% (inactive).
For `CC(=O)n1c(/C(C#N)=C/c2ccc(N(C)C)cc2)cc2ccccc21`, the growth was 47.9% (inactive).
In the case of `C[C@H]1[C@H]2C3=CC[C@@H]4[C@@]5(C)C/C(=C/c6ccco6)C(=O)C(C)(C)[C@@H]5CC[C@@]4(C)[C@]3(C)CC[C@@]2(C(=O)N2CCOCC2)CC[C@@H]1C`, the growth is reported as 106% (inactive).
With `Fc1ccc(Nc2ccc3c(OCCCN4CCOCC4)cccc3n2)cc1F` the growth was 95.2% (inactive).
In the case of `COc1cccc(-c2nn(-c3ccccc3)cc2-c2ccnc(NCCNS(=O)(=O)c3ccc(C(F)(F)F)cc3)c2)c1`, the growth is reported as -11.3% (active).
For `Cn1cnc2c1c(=O)n(CCC(=O)Nc1ccc(F)cc1)c(=O)n2C`, the growth was 105% (inactive).
`COCCNC1=C(Cl)C(=O)c2ccccc2C1=O` was tested, and the growth was 103% (inactive).
For `CCCCn1c(-c2ccc(O)cc2)cn2c3c(=O)[nH]c(=O)n(C)c3nc12`, the growth was 45.8% (inactive).
With `Cc1ccc(N(CC(=O)Nc2ccc(S(=O)(=O)NC3CCN(C)CC3)cc2)S(=O)(=O)c2ccc(Cl)cc2)cc1` the growth was 104% (inactive).
In the case of `CC(=O)OC[C@]12CC[C@@H](/C(C)=N/O)[C@@H]1[C@H]1CC[C@@H]3[C@@]4(C)CCCNC(C)(C)[C@@H]4CC[C@@]3(C)[C@]1(C)CC2`, the growth is reported as 94.5% (inactive).
For `Clc1ccc(Cn2cc(-c3nc4ccc(Br)nc4n3Cc3ccc(Cl)cc3)c3cccnc32)cc1`, the growth was 89.2% (inactive).
`CN1CCN(CCOc2ccc(-c3cnc4c(-c5cccc(F)c5)cnn4c3)cc2)CC1` was tested, and the growth was 97.8% (inactive).
In the case of `CN1CCN(c2nc(-c3csc(-c4cccs4)n3)cc3ccccc23)CC1`, the growth is reported as 39.7% (inactive).
For `CCN(CC)CCCCCCNc1ccnc2cc(Cl)ccc12`, the growth was 128% (inactive).
With `CCCCCCCC(=O)SCC/C=C/[C@@H]1CC(=O)NCc2cccc(n2)CN(Cc2ccc(Cl)cc2)CC(=O)N[C@@H](C(C)C)C(=O)O1` the growth was 1.04% (active).
In the case of `c1cc(N2CCCC2)c2nc(-c3[nH]ncc3Nc3ncnc4[nH]ccc34)[nH]c2c1`, the growth is reported as -42.1% (active).
For `COc1ccc(C2=NN(c3nc(-c4ccc(OC)cc4)c(C#N)c(=O)n3C)C(=O)CC2)cc1`, the growth was 98.4% (inactive).
`Cc1ccc(S(=O)(=O)Nc2ccc(-c3cc(-c4cccc(F)c4)c(C#N)c(N)n3)cc2)cc1` was tested, and the growth was 17.1% (inactive).
With `CC(C)(C)c1ccc(OCCCCCCCN2CCNCC2)cc1` the growth was 103% (inactive).
For `COC(=O)CNc1nc(N(C)O)nc(N(C)O)n1`, the growth was 113% (inactive).
For `COc1cc2ncnc(Nc3ccc(Oc4ccnc(C)c4)c(C)c3)c2cc1NC(=O)CC1CCSS1` (centres undefined), the growth was -57.7% (active).
For `C=C(C)[C@@H]1CC[C@]2(C)[C@H](CC[C@@H]3[C@H]4[C@H]5OC[C@@]4(CCC5(C)C)CC[C@]32C)[C@@]1(C)CCCN`, the growth was 101% (inactive).
For `c1ccc(-c2nc(Nc3ccc(-c4nc5ccccc5[nH]4)cc3)nc(N3CCOCC3)n2)cc1`, the growth was -52.7% (active).
With `CCOC(=O)C1OC1(c1ccccc1)c1ccccc1` (centres undefined) the growth was 112% (inactive).
`CCN1CCN(C(=O)[C@@]2(C)CC[C@]3(C)CC[C@]4(C)C(=CC(=O)[C@@H]5[C@@]6(C)CC[C@H](OCCC#N)C(C)(C)[C@@H]6CC[C@]54C)[C@@H]3C2)CC1` was tested, and the growth was 93.5% (inactive).
`O=S(=O)(NCCNc1cc(-c2cn(-c3ccccc3)nc2-c2cccc(O)c2)ccn1)c1cccc(F)c1` was tested, and the growth was 53.1% (inactive).
`N#CC1=C(N)Oc2ccc3ccccc3c2C1c1ccccc1` (centres undefined) was tested, and the growth was 49.7% (inactive).
For `COc1ccc(-c2cc(=O)oc3ccc(Cl)cc23)cc1F`, the growth was 36.3% (inactive).
